DTT redox prof – compounds producing H2O2 with reducing agent – biochemical, NIH compound library profiling, artefact control for MLSCN library redox annotation, primary screen | DTT-dependent redox cycling H2O2, phenol red/HRP absorbance; 100% = 100 µM peroxide control, 0% = buffer | activation, % at 10 µM | 200,000 compounds, 0.03% hits | AID 878;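 active means activation of at least 50% relative to the plate's high and low controls in the primary single-dose screen; inactive means activation below 50%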;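 further: compound incubated with DTT at 0.8 mM final as the reducing agent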
p97 ATPase inh – blocks human p97 ATPase activity. 220,000 compounds, 0.42% hits. P55072. inhibition, % at 8 µM. AID 1481. recombinant p97 ATPase, Kinase-Glo ATP luminescence, 3 h; in the data active means inhibition above about 15%;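 further: 0% = DMSO vehicle and 100% = wells lacking enzyme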
Target sequence (P55072 whole entry, looked up): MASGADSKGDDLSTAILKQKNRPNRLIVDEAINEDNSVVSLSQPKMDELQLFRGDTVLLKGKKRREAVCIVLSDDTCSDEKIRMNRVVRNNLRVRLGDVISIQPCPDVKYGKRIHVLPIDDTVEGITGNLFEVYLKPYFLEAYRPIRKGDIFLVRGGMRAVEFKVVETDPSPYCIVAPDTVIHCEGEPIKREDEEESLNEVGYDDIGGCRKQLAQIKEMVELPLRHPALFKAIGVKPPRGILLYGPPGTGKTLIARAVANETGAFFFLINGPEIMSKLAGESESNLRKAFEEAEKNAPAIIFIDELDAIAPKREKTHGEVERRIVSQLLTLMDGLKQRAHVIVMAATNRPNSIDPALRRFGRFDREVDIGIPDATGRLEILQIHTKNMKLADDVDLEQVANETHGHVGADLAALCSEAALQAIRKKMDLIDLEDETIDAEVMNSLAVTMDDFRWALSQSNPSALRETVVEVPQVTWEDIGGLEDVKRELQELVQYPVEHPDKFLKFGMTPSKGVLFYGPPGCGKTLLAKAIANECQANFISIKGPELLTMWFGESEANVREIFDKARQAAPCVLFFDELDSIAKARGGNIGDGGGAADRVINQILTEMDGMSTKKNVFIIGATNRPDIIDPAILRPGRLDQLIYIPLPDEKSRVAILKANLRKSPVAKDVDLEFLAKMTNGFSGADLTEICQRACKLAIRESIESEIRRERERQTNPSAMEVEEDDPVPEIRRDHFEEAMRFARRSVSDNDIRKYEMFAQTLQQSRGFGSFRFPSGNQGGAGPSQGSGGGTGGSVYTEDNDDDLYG
S1P3 antag – blocks the human S1P3 receptor; 170,000 compounds, 0.27% hits; Q99500; CHO S1P3 NFAT-BLA reporter, FRET fluorescence, antagonist mode; inhibition, % at 4.98 µM;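 active means inhibition above the plate cutoff, the mean inhibition of test wells on that plate plus 3 SD, cut at about 28% in these data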;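 further: cells challenged with S1P at its EC80 of 0.8 µM; blue over green emission ratio from cleaved BLA substrate after 4 h stimulation; 0% = S1P-stimulated wells and 100% = unstimulated DMSO-only wells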
G6PDH CS – inhibits Leuconostoc G6PDH, flagging false hits in G6PDH-based assays; Purified L. mesenteroides G6PDH, diaphorase/resazurin coupled fluorescence, 45 min; inhibition, % at 5 µM; 200,000 compounds, 0.12% hits; in the data active means inhibition above about 50%
Tb hexokinase – T. brucei hexokinase 1 inhibition; recombinant TbHK1, G6PDH-coupled NADH A340; inhibition, % at 10 µM; 220,000 compounds, 0.11% hits;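 active means inhibition of 50% or more in the single-dose primary screen; inactive means inhibition below 50%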
p97 inh conf – human p97 ATPase inhibition, confirmation. shares compounds with p97 ATPase inh. recombinant p97 ATPase, Kinase-Glo ATP luminescence. inhibition, % at 8 µM. 760 compounds, 44% hits. AID 1517;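 active means percent inhibition of p97 ATPase above a set limit, the primary screen's mean plus 3 SD, cut at about 15% in these data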;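 further: 0% = DMSO wells and 100% = wells lacking p97 protein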
* = called active by the depositor; · = no result given. Hits are enriched below; roughly 0.84% of the tested compounds scored in any of these assays.

SMILES	DTT redox prof	p97 ATPase inh	S1P3 antag	G6PDH CS	Tb hexokinase	p97 inh conf
COCc1nnc(NS(=O)(=O)c2ccccc2)s1	1	-2	-8	8	6	·
C/C(Cl)=C\Cn1c(NCCc2ccccc2)nc2c1c(=O)n(C)c(=O)n2C	0	3	6	4	-3	·
CCCCC(=O)Nc1ccc(Br)cn1	0	0	·	10	-2	·
O=C(NCc1ccncc1)C(=O)N/N=C/c1ccc(OCc2ccccc2)cc1	-2	5	-9	-3	-1	·
Clc1ccc(-c2csc(-c3cccnc3)n2)s1	·	1	6	·	-7	·
Cc1cc(/C=C2\SC(=S)NC2=O)c(C)n1-c1ccc(O)cc1	·	56*	8	·	-7	8
NS(=O)(=O)c1ccc(CCNc2ncnc3c2c(-c2ccccc2)cn3-c2ccc(F)cc2)cc1	3	30*	·	-40	-4	24*
CC1=C(C(=O)OC(C)C)C(c2cccs2)C2=C(CCCC2=O)N1 (configuration not stated)	·	·	18	·	·	·
O=C(C[n+]1cnn(CC(=O)c2ccc(Cl)cc2Cl)c1)c1ccc([N+](=O)[O-])cc1	0	17*	-20	-23	-4	3
S=C(Nc1ccc2nsnc2c1)NC1CCCCC1	-1	15*	-1	56*	24	6
O=C(c1cc(COc2ccc3ncccc3c2)on1)N1CCCCCC1	-1	2	6	17	0	·
CCOC(=O)C1=C(c2ccccc2)NC(=O)NC1c1cc(Cl)c(O)c(OC)c1 (configuration not stated)	-1	-4	-9	10	6	·
Cc1ccc(C(=O)NC(C#N)=C(Cl)Cl)cc1	0	22*	-10	7	2	21*
CC1CC(C)(C)NC(=S)N1CCC(=O)N1CCN(c2ccccc2)CC1 (configuration not stated)	-1	15*	-18	11	0	3
CCOC(=O)c1c(N2C(=O)C=CC2=O)sc(C)c1C	0	15*	·	8	-20	6
CC(Sc1nc(N)cc(=O)[nH]1)C(=O)Nc1sc2c(c1C#N)CCCC2 (configuration not stated)	-1	1	-11	-7	1	·
Cc1[nH][nH]c(=O)c1C(c1ccc(-c2cccc(C(=O)O)c2)o1)c1c(C)[nH][nH]c1=O	-1	19*	-20	24	-4	12
Cc1cc(C)c2nc(SCC(=O)NNC(=O)c3ccco3)c(C)cc2c1	-1	15*	-8	8	-7	16*
COc1ccc(CNC(=O)C(c2ccco2)N(C(=O)c2csnn2)c2cccc(C)c2C)cc1 (configuration not stated)	0	-4	·	4	-2	·
c1ccc(-c2cn3nc(-c4ccccc4)c(-c4ccccc4)nc3n2)cc1	0	-3	·	14	2	·

Compound activity deposited in PubChem by several laboratories.
